The text below walks through data of PubChem BioAssay (Tox21).

“And” between values parts separate entries of the source, which are not always exact repeats. Equal values may be shown once. Results filed as inconclusive are left out. Some compounds were tested as several samples or in several runs, with calls that do not always agree. The source made the active and inactive calls. Unless noted, calls come from the whole dose curve; as a rule, active = well fitted curve in the direction sought with a large enough effect in the repeat runs; inconclusive = weak or mixed curves; inactive = no such curve, though single readings can be large; an effect the other way counts as inactive or inconclusive.

In experiment [1] the target is Acetylcholinesterase (Homo sapiens) (UniProt P22303). Kind of experiment: Acetylcholinesterase (AChE) small molecule antagonists: enzyme-based qHTS assay (AID 1347397; calls by dose curve; note: nearly all actives have a fitted effect of over 55% in size; note: potency is the fitted concentration of half-maximal effect). The note with it: Potency: AChE enzyme activity inhibition. The essentials: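 Colorimetric DTNB readout of acetylthiocholine hydrolysis, 10 min at room temperature, after 30 min room-temperature exposure of 50 mU/mL recombinant human enzyme to compound; DMSO vehicle control.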
On the technique in general: Quantitative high-throughput screening tests each substance at several concentrations.

For experiment [2] the target is unchanged. Kind of experiment: Acetylcholinesterase (AChE) small molecule antagonists: fluorescence cell-based qHTS assay (AID 1347398; calls by dose curve; note: nearly all actives have a fitted effect of over 50% in size; note: potency is the fitted concentration of half-maximal effect). The note with it: Potency: AChE activity. The essentials:
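Cellular AChE activity read as thiocholine from acetylthiocholine hydrolysis, detected by Thiolite Green fluorescence at 490/520 nm after 40 min at room temperature. Compounds were pre-incubated 30 min at 37 C on adherent SH-SY5Y cells.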

Experiment [3] has the same target. Description: Acetylcholinesterase (AChE) small molecule antagonists: enzyme-based qHTS assay with human liver microsomes (AID 1347399; calls by dose curve; note: nearly all actives have a fitted effect of over 60% in size). As to conditions: Potency: qHTS inhibition. The essentials:
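Recombinant human AChE (50 mU/mL in the enzyme mix) and human liver microsomes (0.25 mg/mL final) were preincubated with compound and NADPH (0.25 mg/mL final) for 30 min at 37 C. Acetylthiocholine/DTNB was then added; thiocholine was read colorimetrically after 10 min at room temperature.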

Experiment [4] concerns the target Cytochrome P450 2D6 (Homo sapiens) (UniProt P10635). Kind of experiment: Cytochrome P450 Family 2 Subfamily D Member 6 (CYP2D6) small molecule antagonists: luciferase reporter qHTS assay (AID 1671196). Note: nearly all actives have a fitted effect of over 50% in size. Note: potency is the fitted concentration of half-maximal effect. The gist of the method: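 Chemicals tested for interference with CYP2D6 activity; proluciferin substrate, NADPH regeneration, 1 h at room temperature, luminescent detection.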
On the technique in general: A reporter such as luciferase makes a cellular process visible.

The target of experiment [5] is Cytochrome P450 2C19 (Homo sapiens) (UniProt P33261). Kind of experiment: Cytochrome P450 Family 2 Subfamily C Member 19 (CYP2C19) small molecule antagonists: luciferase reporter qHTS assay (AID 1671197). Note: nearly all actives have a fitted effect of over 65% in size. Note: potency is the fitted concentration of half-maximal effect. The essentials: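 Luminescent readout of CYP2C19 activity: luciferin product detected 20 min after adding detection reagent. Before that, compound and enzyme-substrate mix preincubated 10 min at room temperature; NADPH-regenerating system started a 1 h, 37C reaction. Ketoconazole as positive control.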

Experiment [6] concerns the target Cytochrome P450 2C9 (Homo sapiens) (UniProt P11712). Kind of experiment: Cytochrome P450 Family 2 Subfamily C Member 9 (CYP2C9) small molecule antagonists: luciferase reporter qHTS assay (AID 1671198). Note: nearly all actives have a fitted effect of over 50% in size. Note: potency is the fitted concentration of half-maximal effect. The essentials:
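Enzyme-substrate mix preincubated with compound 10 min at room temperature; reaction started with NADPH regeneration solution, 1 h 37C. Luminescent luciferin product read after 20 min detection reagent.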

The target in experiment [7] is Cytochrome P450 1A2 (Homo sapiens) (UniProt P05177). Description: Cytochrome P450 Family 1 Subfamily A Member 2 (CYP1A2) small molecule antagonists: luciferase reporter qHTS assay (AID 1671199). Note: nearly all actives have a fitted effect of over 50% in size. Note: potency is the fitted concentration of half-maximal effect. The essentials:
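Read-out is luminescence from luciferin detection reagent (20 min) proportional to CYP1A2 activity; compounds in DMSO preincubated 10 min with enzyme and proluciferin substrate, then NADPH regeneration solution, 1 h, room temperature.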

Experiment [8] concerns the target Voltage-gated inwardly rectifying potassium channel KCNH2 (Homo sapiens) (UniProt Q12809). Description: Human Ether-a-go-go-Related Gene (hERG) channel small molecule antagonists: fluorescence cell-based qHTS assay (AID 1671200). Note: nearly all actives have a fitted effect of over 50% in size. Note: potency is the fitted concentration of half-maximal effect. The essentials: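 Thallium served as the potassium surrogate; its influx into dye-loaded U2OS cells carrying the channel was measured by fluorescence over 2 min.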

In experiment [9] the target is Cytochrome P450 3A4 (Homo sapiens) (UniProt P08684). Kind of experiment: Cytochrome P450 Family 3 Subfamily A Member 4 (CYP3A4) small molecule antagonists: luciferase reporter qHTS assay (AID 1671201). Note: nearly all actives have a fitted effect of over 50% in size. Note: potency is the fitted concentration of half-maximal effect. The essentials: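 Relative luminescence units after 20 min with luciferin detection reagent served as read-out. Beforehand, CYP3A4 turned over a proluciferin substrate for 1 h at room temperature with NADPH regeneration, following 10 min compound preincubation.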
Cytochrome P450 3A4 (Homo sapiens), sequence (P08684 whole entry, looked up): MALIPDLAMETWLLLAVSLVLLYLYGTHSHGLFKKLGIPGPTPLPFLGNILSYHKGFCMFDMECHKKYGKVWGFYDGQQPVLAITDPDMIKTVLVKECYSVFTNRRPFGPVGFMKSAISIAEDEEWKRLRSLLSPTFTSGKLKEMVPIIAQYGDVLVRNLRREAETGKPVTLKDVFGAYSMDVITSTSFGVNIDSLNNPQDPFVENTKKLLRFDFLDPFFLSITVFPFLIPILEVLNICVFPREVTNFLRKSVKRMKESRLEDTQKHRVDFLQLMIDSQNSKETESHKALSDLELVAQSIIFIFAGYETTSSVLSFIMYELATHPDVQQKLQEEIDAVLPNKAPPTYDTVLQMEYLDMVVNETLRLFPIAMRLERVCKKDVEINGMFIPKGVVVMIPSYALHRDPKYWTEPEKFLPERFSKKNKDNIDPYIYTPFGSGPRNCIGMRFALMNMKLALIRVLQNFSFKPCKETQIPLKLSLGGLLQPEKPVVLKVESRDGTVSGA

Acetylcholinesterase (Homo sapiens), sequence (P22303 whole entry, looked up): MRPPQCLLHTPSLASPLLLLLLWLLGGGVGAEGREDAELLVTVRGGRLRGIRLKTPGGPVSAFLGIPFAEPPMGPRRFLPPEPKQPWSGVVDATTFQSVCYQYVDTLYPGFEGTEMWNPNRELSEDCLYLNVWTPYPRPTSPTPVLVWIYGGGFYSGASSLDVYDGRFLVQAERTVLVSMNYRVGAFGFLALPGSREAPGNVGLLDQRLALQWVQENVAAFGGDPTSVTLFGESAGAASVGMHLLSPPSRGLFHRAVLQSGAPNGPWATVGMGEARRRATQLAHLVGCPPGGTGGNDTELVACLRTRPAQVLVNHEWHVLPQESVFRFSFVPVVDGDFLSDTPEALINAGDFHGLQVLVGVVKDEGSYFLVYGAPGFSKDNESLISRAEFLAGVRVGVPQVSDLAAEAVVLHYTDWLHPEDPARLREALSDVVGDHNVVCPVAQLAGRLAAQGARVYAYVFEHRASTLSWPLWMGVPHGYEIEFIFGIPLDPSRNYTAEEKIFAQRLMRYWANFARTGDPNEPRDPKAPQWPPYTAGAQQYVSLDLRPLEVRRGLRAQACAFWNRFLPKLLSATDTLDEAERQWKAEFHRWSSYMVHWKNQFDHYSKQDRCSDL
Cytochrome P450 2C9 (Homo sapiens), sequence (P11712 whole entry, looked up): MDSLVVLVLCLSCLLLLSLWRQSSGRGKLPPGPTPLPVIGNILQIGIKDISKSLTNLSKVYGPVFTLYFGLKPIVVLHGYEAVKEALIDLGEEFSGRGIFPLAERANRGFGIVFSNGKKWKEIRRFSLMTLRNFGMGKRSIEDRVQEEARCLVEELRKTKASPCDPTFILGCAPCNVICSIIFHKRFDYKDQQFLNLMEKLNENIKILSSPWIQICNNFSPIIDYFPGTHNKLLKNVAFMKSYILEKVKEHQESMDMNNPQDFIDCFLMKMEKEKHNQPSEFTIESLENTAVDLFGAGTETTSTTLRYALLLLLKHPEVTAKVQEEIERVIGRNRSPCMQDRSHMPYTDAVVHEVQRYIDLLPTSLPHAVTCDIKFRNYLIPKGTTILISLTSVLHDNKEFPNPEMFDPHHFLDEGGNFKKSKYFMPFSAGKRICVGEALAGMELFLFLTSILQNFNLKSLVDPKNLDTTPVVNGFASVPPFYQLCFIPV
Voltage-gated inwardly rectifying potassium channel KCNH2 (Homo sapiens), sequence (Q12809 whole entry, looked up): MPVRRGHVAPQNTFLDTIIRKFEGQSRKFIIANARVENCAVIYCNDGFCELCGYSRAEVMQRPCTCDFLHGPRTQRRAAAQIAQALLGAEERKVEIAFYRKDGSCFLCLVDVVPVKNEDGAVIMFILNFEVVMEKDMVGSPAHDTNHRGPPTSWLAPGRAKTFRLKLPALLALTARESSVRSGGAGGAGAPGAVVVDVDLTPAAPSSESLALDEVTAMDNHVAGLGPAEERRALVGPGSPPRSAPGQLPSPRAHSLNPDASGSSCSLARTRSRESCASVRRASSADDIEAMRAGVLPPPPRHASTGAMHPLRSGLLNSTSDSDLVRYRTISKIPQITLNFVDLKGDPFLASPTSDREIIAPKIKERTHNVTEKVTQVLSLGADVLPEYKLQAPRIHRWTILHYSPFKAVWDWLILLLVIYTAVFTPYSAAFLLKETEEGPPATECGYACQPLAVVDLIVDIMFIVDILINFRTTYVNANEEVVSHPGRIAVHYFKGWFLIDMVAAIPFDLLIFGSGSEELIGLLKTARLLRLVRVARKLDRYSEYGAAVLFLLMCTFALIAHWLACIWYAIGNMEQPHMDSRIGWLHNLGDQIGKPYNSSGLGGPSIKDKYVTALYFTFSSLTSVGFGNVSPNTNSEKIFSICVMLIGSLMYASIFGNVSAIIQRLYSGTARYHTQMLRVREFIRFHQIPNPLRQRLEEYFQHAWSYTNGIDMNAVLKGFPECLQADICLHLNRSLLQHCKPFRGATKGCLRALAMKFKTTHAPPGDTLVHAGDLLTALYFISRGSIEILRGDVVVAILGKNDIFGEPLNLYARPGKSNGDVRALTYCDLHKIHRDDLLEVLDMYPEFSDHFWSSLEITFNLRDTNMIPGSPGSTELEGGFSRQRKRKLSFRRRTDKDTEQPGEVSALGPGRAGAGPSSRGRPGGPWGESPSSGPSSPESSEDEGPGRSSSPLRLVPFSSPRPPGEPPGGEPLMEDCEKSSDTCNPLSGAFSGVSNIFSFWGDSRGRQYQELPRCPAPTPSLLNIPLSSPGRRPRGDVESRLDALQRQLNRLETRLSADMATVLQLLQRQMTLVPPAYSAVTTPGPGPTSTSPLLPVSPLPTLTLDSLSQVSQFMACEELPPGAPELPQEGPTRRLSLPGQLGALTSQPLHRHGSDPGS
Cytochrome P450 2C19 (Homo sapiens), sequence (P33261 whole entry, looked up): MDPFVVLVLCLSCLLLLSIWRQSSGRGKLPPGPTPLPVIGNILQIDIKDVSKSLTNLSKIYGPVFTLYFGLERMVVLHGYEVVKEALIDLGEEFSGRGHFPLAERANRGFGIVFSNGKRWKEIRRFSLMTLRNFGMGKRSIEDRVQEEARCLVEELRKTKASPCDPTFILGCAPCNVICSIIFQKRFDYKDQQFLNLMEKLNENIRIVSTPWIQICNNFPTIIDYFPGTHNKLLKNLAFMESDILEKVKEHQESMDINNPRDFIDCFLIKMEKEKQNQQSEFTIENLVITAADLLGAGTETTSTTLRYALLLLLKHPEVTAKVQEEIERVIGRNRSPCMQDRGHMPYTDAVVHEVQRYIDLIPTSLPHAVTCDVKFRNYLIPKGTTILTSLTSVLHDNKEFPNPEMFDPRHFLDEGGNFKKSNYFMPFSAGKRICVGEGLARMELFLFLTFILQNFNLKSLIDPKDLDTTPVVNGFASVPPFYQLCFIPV
Cytochrome P450 1A2 (Homo sapiens), sequence (P05177 whole entry, looked up): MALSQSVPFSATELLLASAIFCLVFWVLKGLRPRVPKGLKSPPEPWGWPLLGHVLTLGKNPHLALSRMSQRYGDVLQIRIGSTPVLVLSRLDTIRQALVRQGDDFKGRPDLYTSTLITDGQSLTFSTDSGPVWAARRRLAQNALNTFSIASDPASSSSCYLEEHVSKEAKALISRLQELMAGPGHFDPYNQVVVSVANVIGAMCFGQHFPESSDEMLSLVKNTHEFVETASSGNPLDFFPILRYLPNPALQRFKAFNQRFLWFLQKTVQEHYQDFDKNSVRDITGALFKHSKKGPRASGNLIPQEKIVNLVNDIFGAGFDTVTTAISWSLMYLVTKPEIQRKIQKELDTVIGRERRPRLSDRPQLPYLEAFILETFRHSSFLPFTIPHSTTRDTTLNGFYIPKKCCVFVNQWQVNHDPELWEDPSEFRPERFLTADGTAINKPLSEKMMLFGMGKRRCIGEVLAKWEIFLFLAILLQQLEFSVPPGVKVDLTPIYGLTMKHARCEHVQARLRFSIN
Cytochrome P450 2D6 (Homo sapiens), sequence (P10635 whole entry, looked up): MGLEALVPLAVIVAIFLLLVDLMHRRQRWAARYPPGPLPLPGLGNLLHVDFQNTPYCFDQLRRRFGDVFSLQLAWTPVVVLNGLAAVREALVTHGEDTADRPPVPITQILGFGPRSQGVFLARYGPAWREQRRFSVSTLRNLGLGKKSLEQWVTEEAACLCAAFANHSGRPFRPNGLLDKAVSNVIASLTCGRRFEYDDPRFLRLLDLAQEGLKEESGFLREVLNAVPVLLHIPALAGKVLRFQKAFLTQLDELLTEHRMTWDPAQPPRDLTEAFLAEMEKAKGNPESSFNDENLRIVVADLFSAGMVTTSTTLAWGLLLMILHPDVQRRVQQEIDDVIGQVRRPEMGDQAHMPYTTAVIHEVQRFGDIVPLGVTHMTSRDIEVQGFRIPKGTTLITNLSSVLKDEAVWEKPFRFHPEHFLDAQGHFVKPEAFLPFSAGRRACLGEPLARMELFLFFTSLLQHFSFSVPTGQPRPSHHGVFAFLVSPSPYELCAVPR

In the case of `CCCCN(CCCC)C(=S)[S-].CCCCN(CCCC)C(=S)[S-].[Ni+2]`, the Potency result in experiment [1], in [2], in [3], in experiment [4], in experiment [5] and in experiment [6] was “inactive” each time. In addition, the Potency result in experiment [7], in experiment [8] and in experiment [9] was “inactive” throughout.

As for `Cc1ccn2nc(S(=O)(=O)Nc3c(F)cccc3F)nc2n1`, the Potency result in [1], in experiment [2], in [3], in [4], in experiment [5] and in experiment [7] was “inactive” throughout. In addition, the Potency result in experiment [8] and in experiment [9] was “inactive” each time. Besides, the Potency in experiment [6] was 39.9 µM (active).

`O=NN(CCO)CCO`: the Potency entry in experiment [1], in [2], in experiment [3], in experiment [4], in [6] and in [7] was “inactive” each time. For the same compound, the Potency result in experiment [8] and in experiment [9] was “inactive” throughout. Besides, the Potency in [5] was 78.4 µM (active).

With `COP(=S)(OC)Oc1nc(Cl)c(Cl)cc1Cl`, the Potency result in experiment [1], in experiment [2], in experiment [3], in experiment [4] and in [8] was “inactive” in each case. The Potency was 79.6 µM (active) in experiment [5], 25.2 µM (active) in [6], 44.8 µM (active) in [7] and 11.2 µM (active) in experiment [9].

On to `Oc1cccc(Cl)c1Cl`, for which the Potency result in experiment [1], in experiment [2], in experiment [3], in experiment [6], in experiment [8] and in experiment [9] was “inactive” throughout. Moreover, the Potency in [4] is 56.6 µM (active); in experiment [5], 80 µM (active); in [7], 35.7 µM (active).

For the compound `C[N+]1(C)[C@@H]2CC[C@H]1CC(OC(=O)C(CO)c1ccccc1)C2` (some centres not stated), the Potency result in [1], in [2], in experiment [3], in experiment [4], in experiment [5] and in [6] was “inactive” throughout. Besides, the Potency result in [7], in [8] and in experiment [9] was “inactive” in each case.

As for `CN(C)CCc1c[nH]c2ccccc12`, the Potency entry in [1], in experiment [2], in experiment [3], in experiment [5], in experiment [6] and in [7] was “inactive” each time. The Potency entry in experiment [8] and in [9] was “inactive” each time. For the same compound, the Potency in experiment [4] is 39.6 µM (active).

With `CCCCCCCCCCCCCCn1cc[n+](C)c1`, the Potency in [1] was 50.4 µM (active) and 70.2 µM (active) and inactive; in experiment [2], 20.1 µM (active) and 31.4 µM (active) and inactive; in experiment [4], 1.13 µM (active) and 1.25 µM (active); in [5], 40 µM (active) and 78.8 µM (active); in [6] it was 11.3 µM (active); in experiment [7] it was 40 µM (active) and 62.6 µM (active). The Potency in experiment [8] is 3.9 µM (active) and 6.84 µM (active) and inactive; in experiment [9] it was 40 µM (active). In [3], the Potency entry was “inactive”.

On to `CNC(C)(C)Cc1ccccc1`, for which the Potency result in experiment [1], in [2], in [3], in [5], in experiment [6] and in [7] was “inactive” in each case. Besides, the Potency entry in [8] and in experiment [9] was “inactive” throughout. Besides, the Potency in [4] is 9.77 µM (active).

On to `CCCCC/C=C\C/C=C\C/C=C\C/C=C\CCCC(=O)NCC(=O)O`, for which the Potency entry in experiment [1], in [2], in experiment [3], in [5], in experiment [7] and in experiment [8] was “inactive” each time. Also, in [9], the Potency result is “inactive”. Besides, the Potency is 15.5 µM (active) in experiment [4] and 13.8 µM (active) in [6].

As for `CC(=O)[O][Pb]([c]1ccccc1)([c]1ccccc1)[c]1ccccc1`, the Potency entry in experiment [1], in experiment [2] and in experiment [3] was “inactive” each time. In addition, the Potency was 22.4 µM (active) in experiment [4]; 8.94 µM (active) in experiment [5]; 3.17 µM (active) in experiment [6]; 39.9 µM (active) in experiment [7]; 10 µM (active) in experiment [9].

`O=S1(=O)OCC2C(CO1)C1(Cl)C(Cl)=C(Cl)C2(Cl)C1(Cl)Cl` (configuration not stated): the Potency entry in experiment [1], in [2], in experiment [3] and in [4] was “inactive” throughout. For the same compound, the Potency in experiment [5] was 1.59 µM (active); in [6] it was 15.9 µM (active); in experiment [7], 31.7 µM (active); in experiment [8] it was 17.4 µM (active); in [9], 0.224 µM (active).

In the case of `N#Cc1ccc(N(CC(N)=O)CC(F)(F)F)cc1C(F)(F)F`, the Potency result in experiment [1], in experiment [2], in [3] and in experiment [8] was “inactive” throughout. The Potency in experiment [4] is 31.7 µM (active); in experiment [5] it was 79.6 µM (active); in experiment [6] it was 35.6 µM (active); in experiment [7], 39.9 µM (active).

Regarding `C=CCOC(=O)c1ccccc1N`, the Potency result in experiment [1], in [2], in experiment [3] and in experiment [8] was “inactive” in each case. The Potency was 63.7 µM (active) in [4]; 25.4 µM (active) in experiment [5]; 35.8 µM (active) in experiment [6]; 7.15 µM (active) in experiment [7]; 40.2 µM (active) in experiment [9].

With `CC#C[C@]1(O)CC[C@H]2[C@@H]3C[C@H](C)C4=CC(=O)CC[C@]4(C)[C@H]3CC[C@@]21C`, the Potency entry in [1], in experiment [2], in experiment [3], in experiment [4], in experiment [7] and in experiment [8] was “inactive” throughout. Also, the Potency in [5] is 9.77 µM (active); in experiment [6], 17.4 µM (active).

Take `Cc1ccc2cc3c(ccc4ccccc43)c3c2c1CC3`: the Potency result in [1], in [2], in [3], in [4] and in [8] was “inactive” throughout. Besides, the Potency is 40 µM (active) in experiment [5], 5.65 µM (active) in experiment [6], 0.449 µM (active) in experiment [7] and 8.96 µM (active) in [9].

As to `[O-][Cl+3]([O-])([O-])O`, the Potency entry in [1], in experiment [2], in experiment [3], in experiment [4], in experiment [5] and in experiment [6] was “inactive” each time. Also, the Potency entry in experiment [7], in [8] and in [9] was “inactive” in each case.

As to `CC(C)C(Br)C(=O)NC(N)=O` (configuration not stated), the Potency result in [1], in [2], in [3], in [4], in experiment [5] and in experiment [6] was “inactive” each time. Further, the Potency entry in [7], in experiment [8] and in experiment [9] was “inactive” in each case.

As for `ClC(Cl)C(Cl)(Cl)Cl`, the Potency entry in experiment [1], in [2], in [3], in experiment [4], in [5] and in [6] was “inactive” throughout. The Potency entry in [8] and in [9] was “inactive” each time. In experiment [7], the Potency was 31.1 µM (active).

Consider `CCCCN(CCCC)C(=S)S`, for which the Potency result in [1], in [2], in experiment [3] and in experiment [5] was “inactive” in each case. Further, in experiment [4], the Potency is 1.59 µM (active).

As for `ClCBr`, the Potency result in [1], in experiment [2], in experiment [3], in [4], in experiment [5] and in experiment [6] was “inactive” each time. In addition, the Potency entry in experiment [7], in experiment [8] and in [9] was “inactive” in each case.
